Data: PubChem BioAssay (NCI)
The panel holds about 83,000 compounds, 20% with a hit somewhere; the sample as a whole holds those more often.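 Negative percent growth values reflect cell death: -40 means 40% of the cells present at the start died, and -100 means all died.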 Unmarked numbers belong to inactive results. Active and inactive are the calls of the source. How the source made its calls: active means growth percent below 10; inactive means the rest.

Tests used:
Test in all cases: NCI-60 one-dose screen, 48 h (100 = growth as untreated, 0 = no growth, -100 = all killed)
Settings in all cases: 10 µM unless noted
[1] = system: HT29 colon
[2] = system: SNB-75 CNS
[3] = system: SNB-19 CNS
[4] = system: U251 CNS
[5] = system: PC-3 prostate
[6] = system: SK-MEL-5 melanoma
[7] = system: UACC-62 melanoma
[8] = system: LOX IMVI melanoma
[9] = system: SK-MEL-28 melanoma
[10] = system: SK-MEL-2 melanoma
[11] = system: EKVX NSCLC
[12] = system: SN12C renal
[13] = system: UO-31 renal
[14] = system: TK-10 renal
[15] = system: ACHN renal
[16] = system: CAKI-1 renal
[17] = system: A498 renal
[18] = system: CCRF-CEM leukemia
[19] = system: MOLT-4 leukemia

SMILES | growth [1] | growth [2] | growth [3] | growth [4] | growth [5] | growth [6] | growth [7] | growth [8] | growth [9] | growth [10] | growth [11] | growth [12] | growth [13] | growth [14] [%] | growth [15] | growth [16] | growth [17] | growth [18] | growth [19]
COc1ccc2[nH]cc(-c3csc4nc(-c5ccccc5)cn34)c2c1 | -8.92% (active) | -4.19% (active) | 23.6% | 13.6% | 19.4% | 47.2% | 32.4% | -2.73% (active) | 73.8% | -5.6% (active) | 35.8% | 40.2% | 33.2% | 75.6 | 38.6% | 26.3% | -19.7% (active) | 16.2% | 19.7%
COc1cc(-c2nn(C(C)(C)C)cc2-c2ccnc(NCCCNS(=O)(=O)c3cccc(F)c3)n2)ccc1Cl | 65.1% | 46.2% | 93.4% | 88.3% | 51.3% | 81.8% | 69.2% | 67.2% | 91.6% | 85.8% | 40.6% | 58.6% | 42.9% | 68.2 | 83.4% | 25.7% | 34.4% |  | 44%
N#Cc1c(NC(=O)c2cccc(C(F)(F)F)c2F)sc2c1CCC(=O)C2 | 4.38% (active) | -66.3% (active) | 15.4% |  | -43.9% (active) | -91.1% (active) | -56.6% (active) | -8.55% (active) | -71.8% (active) | 5.28% (active) | 5.47% (active) | 7.61% (active) | -99.7% (active) | 24.1 | -95.5% (active) | -83.5% (active) | -8.37% (active) | 7.8% (active) | -0.731% (active)
NC(N)=Nc1ccc(Oc2cccc(Nc3ccc(Cl)c(C(F)(F)F)c3)c2)cn1 | -39.2% (active) | 20.3% | -77% (active) | -82.2% (active) | -89.4% (active) | 26.7% | -78.3% (active) | -83.8% (active) | -28.6% (active) | -17.7% (active) | -58.5% (active) | -84.4% (active) | 43.3% | 23.2 | 3.16% (active) | -6.78% (active) | -7.17% (active) | -7% (active) | -39% (active)
CC(=O)c1nnn(-c2c(C(=O)n3nc(C)cc3C)sc(=S)n2-c2ccccc2)c1C | 114% | 98.4% | 99.1% | 109% | 98.2% | 100% | 86.2% | 98.8% | 112% | 108% | 90.7% | 103% | 79.8% | 138 | 102% | 91.8% | 94.9% | 101% | 94.9%
O=C1C(c2ccccc2)=C(N2CCc3ccccc32)OC1(Cl)Cl | 37.4% | 74.3% | 84.9% | 85.8% | 69.5% | 99.8% | 81.4% | 56.7% | 31.8% | 92.2% | 76.3% | 77.5% | -23.6% (active) | 27.6 | -63.8% (active) | 4.78% (active) | 69.2% | -17.8% (active) | 0.0776% (active)
CCCn1cnc2c(c1=N)C(c1ccc(OC)cc1)c1sc3c(C)cccc3c1O2 (stereo unspecified) | 7.24% (active) | 17.8% | 24% |  | 6.95% (active) | 40.3% | 14.3% | 25.1% | 53.9% | 36.9% | 40.9% | 19% | 27.2% |  | 31.8% | 25.8% | -21.4% (active) | 3.52% (active) | 17%
Oc1[nH]c2ccccc2c1Nn1c(N=N/C=c2/ccc3c(c2)C=NN=3)n[nH]c1=S | 19.4% | 66.7% |  | 111% | 97.4% | 92% | 98.9% | 97.6% | 115% | 104% | 64.2% | 93.9% | 74.8% | 165 | 96.8% | 82.8% | 82.9% |  | 103%
COc1ccc(NCc2cn(-c3ccc(C(=O)O)cc3)nc2-c2cc(C(F)(F)F)cc(C(F)(F)F)c2)cc1 | 99.1% | 91.9% | 94.9% |  | 93% | 98.8% | 97.3% | 99.5% | 107% | 101% | 90.3% | 95.4% | 93.1% | 110 | 102% | 81.5% | 72.1% | 95.9% | 86.4%
Cc1cc(-c2ccc(Cl)cc2)n(Cc2nnc(SCC(=O)Nc3ccc(S(N)(=O)=O)cc3)n2-c2ccc([N+](=O)[O-])cc2)n1 | 90.9% | 129% |  |  | 56.5% | 95.9% | 77.4% | 88.4% | 97.4% | 87% | 75.1% | 82% | 64% | 105 | 79.1% | 71.2% | 84.5% | 79.8% | 54.4%
